Data taken from PubChem BioAssay.
Calls of active or inactive are those of the source.

Columns and labels:
[1] = optical density shifts of acrAB sulA E. coli – strain DRC41, OD650, 48 h, E. coli filamentation inducer project, primary screen (AID 1152); settings: higher = more signal, called active from +8 up or from −8 down;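 note: E. coli MC1000 strain DRC41 lacking acrAB efflux pump and sulA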
[2] = probe aLefty1 binding on compound microarray – biochemical, small-molecule microarray, 635/667 nm fluorescence, primary screen (AID 1153); settings: higher = more signal;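 note: score merges spot fluorescence with signal-to-noise ratio from the scanned slide images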
[3] = plasmodial surface anion channel blockers, osmotic lysis – cell-based, P. falciparum Indochina, OD700, 1 h, primary screen (AID 1154); settings: P. falciparum Indochina infected RBC osmotic lysis, higher = more signal, called active from +8 up or from −8 down
[4] = plasmodial surface anion channel blockers, osmotic lysis – cell-based, P. falciparum Indochina, OD700, 2 h, primary screen (AID 1155);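 note: lysis reports solute entry through the parasite surface anion channel PSAC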; settings: P. falciparum Indochina infected erythrocytes, higher = more signal, called active from +8 up or from −8 down
[5] = changes in parasitized red cell lysis, either direction – P. falciparum Indochina, OD700, 3 h, PSAC antagonist project, primary screen (AID 1156); settings: P. falciparum-infected erythrocytes, osmotic lysis, higher = more signal, called active from +8 up or from −8 down
[6] = plasmodial surface anion channel blockers, osmotic lysis – cell-based, P. falciparum Indochina, OD700, 18 h, primary screen (AID 1157); settings: P. falciparum Indochina infected erythrocytes, osmotic lysis OD700, 18 h; higher = more signal, called active from +8 up or from −8 down
[7] = S6 kinase pathway phospho-S6 level changes – cell-based, A549, cytoblot, luminescence, serum-stimulated, primary screen (AID 1158); settings: 5 h, higher = more signal;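 note: serum-stimulated A549 lung adenocarcinoma cells; signal is phosphorylated S6 detected by cytoblot immunostaining with HRP secondary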
[8] = target: NADPH oxidase 2 (Homo sapiens) (UniProt P04839); experiment: compounds shifting NOX2 Amplex Red fluorescence – cell-based, HEK293-NOX2, PMA-stimulated, NOX inhibitor project, primary screen (AID 1159); settings: 45 min, higher = more signal, called active from +8 up or from −8 down; note: test concentration not given here
Sequence of NADPH oxidase 2 (Homo sapiens) (P04839 whole entry, looked up): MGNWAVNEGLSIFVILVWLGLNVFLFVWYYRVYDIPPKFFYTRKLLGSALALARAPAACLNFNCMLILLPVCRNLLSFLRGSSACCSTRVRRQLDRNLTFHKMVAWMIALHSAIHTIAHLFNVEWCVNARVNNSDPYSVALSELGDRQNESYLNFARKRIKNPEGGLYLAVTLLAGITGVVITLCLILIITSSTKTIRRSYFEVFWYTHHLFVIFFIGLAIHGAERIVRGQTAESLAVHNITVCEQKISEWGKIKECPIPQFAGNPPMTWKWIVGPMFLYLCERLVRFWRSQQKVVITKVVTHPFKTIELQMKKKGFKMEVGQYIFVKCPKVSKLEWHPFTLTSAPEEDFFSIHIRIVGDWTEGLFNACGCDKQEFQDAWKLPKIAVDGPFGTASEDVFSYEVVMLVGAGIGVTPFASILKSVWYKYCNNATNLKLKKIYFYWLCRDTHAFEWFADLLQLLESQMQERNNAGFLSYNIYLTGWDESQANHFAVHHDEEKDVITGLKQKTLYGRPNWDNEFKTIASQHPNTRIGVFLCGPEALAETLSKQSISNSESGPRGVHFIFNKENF

[9] = target: NADPH oxidase 4 (Homo sapiens) (UniProt Q9NPH5); experiment: compounds shifting NOX4 Amplex Red fluorescence – cell-based, HEK293-NOX4, tetracycline-induced, NOX inhibitor project, primary screen (AID 1160); settings: HEK293-NOX4, Amplex Red H2O2 fluorescence, 45 min; higher = more signal, called active from +8 up or from −8 down
Sequence of NADPH oxidase 4 (Homo sapiens) (Q9NPH5 whole entry, looked up): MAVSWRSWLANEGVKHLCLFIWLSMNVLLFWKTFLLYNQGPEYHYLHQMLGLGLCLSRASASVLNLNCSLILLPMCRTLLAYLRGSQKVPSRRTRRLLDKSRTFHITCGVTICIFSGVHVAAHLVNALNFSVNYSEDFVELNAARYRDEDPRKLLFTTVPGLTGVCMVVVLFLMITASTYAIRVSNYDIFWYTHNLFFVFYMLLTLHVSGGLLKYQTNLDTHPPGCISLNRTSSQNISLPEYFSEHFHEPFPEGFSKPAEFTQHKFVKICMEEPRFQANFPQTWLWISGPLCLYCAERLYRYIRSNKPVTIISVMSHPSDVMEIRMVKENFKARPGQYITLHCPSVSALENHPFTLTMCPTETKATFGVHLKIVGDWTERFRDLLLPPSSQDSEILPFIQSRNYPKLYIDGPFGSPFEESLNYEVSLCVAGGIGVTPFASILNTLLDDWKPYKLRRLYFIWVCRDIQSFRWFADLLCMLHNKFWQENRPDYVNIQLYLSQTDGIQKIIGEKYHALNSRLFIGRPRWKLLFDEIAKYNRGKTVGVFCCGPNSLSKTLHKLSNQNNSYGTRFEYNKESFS

[10] = target: NADPH oxidase 5 (Homo sapiens) (UniProt Q96PH1); experiment: compounds shifting NOX5 Amplex Red fluorescence – cell-based, HEK293-NOX5, NOX inhibitor project, primary screen (AID 1161); settings: HEK293-NOX5, ionomycin, 45 min, higher = more signal
Sequence of NADPH oxidase 5 (Homo sapiens) (Q96PH1 whole entry, looked up): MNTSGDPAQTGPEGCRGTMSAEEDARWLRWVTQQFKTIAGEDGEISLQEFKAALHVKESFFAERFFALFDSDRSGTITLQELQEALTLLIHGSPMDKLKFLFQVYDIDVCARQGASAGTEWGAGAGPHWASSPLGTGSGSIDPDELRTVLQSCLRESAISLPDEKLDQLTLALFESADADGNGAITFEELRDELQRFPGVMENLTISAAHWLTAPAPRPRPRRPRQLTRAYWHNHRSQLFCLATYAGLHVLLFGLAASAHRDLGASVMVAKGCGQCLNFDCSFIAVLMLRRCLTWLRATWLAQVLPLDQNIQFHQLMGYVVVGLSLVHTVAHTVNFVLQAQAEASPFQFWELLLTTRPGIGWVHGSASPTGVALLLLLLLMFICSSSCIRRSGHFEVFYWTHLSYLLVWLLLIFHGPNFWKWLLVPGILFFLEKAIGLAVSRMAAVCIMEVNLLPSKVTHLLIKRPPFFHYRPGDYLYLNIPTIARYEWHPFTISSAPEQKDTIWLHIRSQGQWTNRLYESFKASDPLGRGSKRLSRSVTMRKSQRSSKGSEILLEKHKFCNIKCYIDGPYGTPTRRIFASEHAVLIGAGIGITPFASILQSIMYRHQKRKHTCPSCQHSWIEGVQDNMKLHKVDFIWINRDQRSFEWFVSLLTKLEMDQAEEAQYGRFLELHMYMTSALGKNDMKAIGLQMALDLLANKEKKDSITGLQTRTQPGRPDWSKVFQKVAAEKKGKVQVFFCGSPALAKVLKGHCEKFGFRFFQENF

SMILES	z-score [1]	composite z-score [2]	z-score [3]	z-score [4]	z-score [5]	z-score [6]	z-score [7]	z-score [8]	z-score [9]	z-score [10]
CN(C)CCCNC(=O)[C@@H]1c2ccccc2C(=O)N(Cc2ccccc2)[C@H]1c1ccc(CO)cc1	0.346 (inactive)	-0.163	2.98 (inactive)	0.604 (inactive)	2.64 (inactive)	0.33 (inactive)	-0.25	-1.11 (inactive)	1.02 (inactive)	-0.911
COC(=O)C1(C)C=C2C(=C(c3ccccc3)C(=O)C2C)CN1 (stereo not given)	-1.47 (inactive)	0.22	0.585 (inactive)	0.196 (inactive)	0.745 (inactive)	0.543 (inactive)	-0.387	0.512 (inactive)	-2.49 (inactive)	-2.34
C#C[C@@H]1Oc2ccccc2S(=O)(=O)N2CCC[C@H]12	-1.16 (inactive)	0.149	0.217 (inactive)	0.676 (inactive)	-0.0722 (inactive)	0.107 (inactive)	-0.222	0.0921 (inactive)	-1.48 (inactive)	-0.194
O=C1[C@H]2[C@H]3[C@H](O)[C@H](O)CC(=NOC[C@@H](O)COCc4ccco4)[C@@H]3CC[C@H]2C(=O)N1c1ccc(F)cc1F	-0.0233 (inactive)	-0.639	2.3 (inactive)	0.537 (inactive)	1.67 (inactive)	0.405 (inactive)	-0.51	-1.37 (inactive)	0.523 (inactive)	-0.579
CCCNC(=O)[C@@H]1c2ccccc2C(=O)N(c2ccc(C)cn2)[C@H]1c1ccc(CO)cc1	-0.292 (inactive)	-0.303	1.97 (inactive)	-0.0991 (inactive)	0.562 (inactive)	0.0336 (inactive)	0.214	0.114 (inactive)	0.0822 (inactive)	-0.974
COC(=O)[C@H]1COC(c2ccc(OCCCO)cc2)=N1	-0.13 (inactive)	0.245	22.4 (active)	5.33 (inactive)	0.0031 (inactive)	0.642 (inactive)	-0.0797	-0.257 (inactive)	0.172 (inactive)	-0.663
COc1ccc(CCNC(=O)[C@@H]2c3ccccc3C(=O)N(c3ccc(C)cn3)[C@H]2c2ccc(CO)cc2)cc1	0.119 (inactive)	-0.06	2.45 (inactive)	0.478 (inactive)	0.414 (inactive)	0.401 (inactive)	-0.0568	0.0857 (inactive)	-0.882 (inactive)	-2.5
CCN(CC)c1ccc(N2CC=CC34O[C@@H]5/C=C\CCC(C)OC(=O)C5[C@H]3C(=O)N(CCCO)[C@@H]4C2=O)cc1 (stereo not given in full)	-0.074 (inactive)	-0.191	1.43 (inactive)	-0.223 (inactive)	-0.0086 (inactive)	-0.18 (inactive)	-0.473	0.056 (inactive)	-1.51 (inactive)	0.975
CCN1C(=O)[C@H]2[C@H]3[C@H](O)[C@H](O)CC(=NO[C@@H]4O[C@H](CO)[C@@H](O)[C@H](O)[C@H]4O)[C@@H]3CC[C@H]2C1=O	0.0871 (inactive)	-0.183	0.568 (inactive)	0.283 (inactive)	-0.846 (inactive)	-0.0143 (inactive)	0.345	0.0968 (inactive)	0.303 (inactive)	-0.0261
COC(=O)C1=C(C)[C@@H](O)[C@@H](C)[C@H](c2c(OC)c(OC)c(C)c(OC)c2OC)O1	-0.472 (inactive)	-0.356	0.211 (inactive)	0.589 (inactive)	0.336 (inactive)	0.1 (inactive)	-0.468	-0.101 (inactive)	-0.0181 (inactive)	0.536
COCCOC(=O)N1C(=O)[C@@]2(c3cc(C#CC4(O)CCCCCC4)ccc31)[C@H](C(=O)N1CCN(c3ncccn3)CC1)[C@H]1C(=O)O[C@H](c3ccccc3)[C@H](c3ccccc3)N1[C@@H]2c1ccc(OCCO)cc1	1.74 (inactive)	0.485	11.7 (active)	2.25 (inactive)	1.35 (inactive)	1.19 (inactive)	0.372	1.69 (inactive)	-0.754 (inactive)	1.24
COC(=O)[C@H](C)NC(=O)CCC1CC(OC(=O)NCCc2ccc(F)cc2)CC2(CCCC(COC(=O)NCC(c3ccccc3)c3ccccc3)O2)O1 (stereo not given in full)	0.523 (inactive)	-0.194	8.81 (active)	2.61 (inactive)	-0.286 (inactive)	0.492 (inactive)	0.71	0.238 (inactive)	0.0541 (inactive)	0.185
CN1C(=O)[C@@]2(CCC(=O)OC(C)(C)C)N=C(c3ccc(OCCCO)cc3)O[C@H]2c2ccccc21	1.02 (inactive)	0.0959	30.8 (active)	26.6 (active)	1.7 (inactive)	1.11 (inactive)	1.09	-2.05 (inactive)	0.112 (inactive)	-1.43
CO[C@H]1O[C@H](CO)[C@@H](OC(=O)Nc2ccc(C#N)cc2)[C@H](OC(=O)c2cc3ccccc3[nH]2)[C@H]1OC(=O)c1cc2ccccc2[nH]1	2.89 (inactive)	0.254	3.44 (inactive)	0.178 (inactive)	1.71 (inactive)	-0.418 (inactive)	2.06	-3.9 (inactive)	-0.214 (inactive)	-4.49
C=C(CCCC)C(=O)CC[C@@H](OC(C)=O)c1cccc(OCCO)c1	-0.462 (inactive)	-0.101	2.82 (inactive)	1.81 (inactive)	-1.27 (inactive)	0.822 (inactive)	0.0149	-1.14 (inactive)	-1.3 (inactive)	-3.02
Cc1ccc(C2CC=C(C(=O)O)CN2S(=O)(=O)c2ccc(C)cc2)cc1 (stereo not given)	-1.29 (inactive)	-0.0294	1.26 (inactive)	0.838 (inactive)	0.927 (inactive)	0.98 (inactive)	-0.51	-0.446 (inactive)	-1.44 (inactive)	0.321
CO[C@@H]1COC(=O)CC=C[C@@H](C)[C@H](OC)COC(=O)[C@H](COCc2ccccc2)NC(=O)CC=C[C@H]1C	-0.991 (inactive)	-0.147	-0.129 (inactive)	0.151 (inactive)	0.181 (inactive)	0.354 (inactive)	0.354	-1.79 (inactive)	0.0385 (inactive)	0.0539
CCN1C(=O)[C@H]2[C@H]3[C@H](O)[C@H](O)CC(=NOC[C@@H](C)[C@H](OCc4ccccc4)C(C)C)[C@@H]3CC[C@H]2C1=O	0.618 (inactive)	-0.144	0.551 (inactive)	0.106 (inactive)	0.061 (inactive)	0.0723 (inactive)	-0.357	-0.136 (inactive)	0.338 (inactive)	-0.287
CC(C)C[C@@H]1NC(=O)[C@H]2C[C@@H](C(=O)NCCCCCCN(C)C)[C@@H](c3cccc(OCCO)c3)N2C1=O	-0.054 (inactive)	0.0816	4.3 (inactive)	0.594 (inactive)	1.04 (inactive)	0.154 (inactive)	0.0695	1.77 (inactive)	1.07 (inactive)	1.84
COc1ccc(O[C@@H]2[C@H](O)CO[C@H]2C=CC#Cc2ccccc2)cc1	-0.939 (inactive)	-0.147	2.74 (inactive)	0.488 (inactive)	0.356 (inactive)	0.0508 (inactive)	-0.367	0.0749 (inactive)	1.23 (inactive)	1.46
COc1ccc(O[C@H]2C=C[C@@H](c3ccccc3)O[C@@H]2COC(=O)CCC(C)=NOC(C)CN2CCCCc3nc(C)c(C)cc32)cc1 (stereo not given in full)	0.233 (inactive)	-0.584	21.7 (active)	3.58 (inactive)	1.68 (inactive)	1.15 (inactive)	-0.0603	-2.04 (inactive)	-0.369 (inactive)	-0.824
CO[C@H]1COC(=O)[C@H](C)NC(=O)[C@@H](C)COC(=O)CC=C[C@@H]1C	0.66 (inactive)	-0.251	0.945 (inactive)	0.54 (inactive)	0.795 (inactive)	0.465 (inactive)	0.0768	-0.835 (inactive)	0.412 (inactive)	0.193
O=C1C[C@@H](O)[C@@H](O)[C@@H]2[C@@H]3C(=O)N(c4ccc(F)cc4F)C(=O)[C@@H]3CC[C@@H]12	-0.349 (inactive)	-0.101	-0.571 (inactive)	-0.0709 (inactive)	-0.659 (inactive)	-0.408 (inactive)	-0.0159	-2.64 (inactive)	0.473 (inactive)	-0.457
CC(=O)OC[C@H]1O[C@H](CCON=C(C)CCN2CCc3nc(-c4ccccc4)c(-c4ccccc4)cc3C2)C=C[C@@H]1OC(C)=O	-0.132 (inactive)	0.0446	2.65 (inactive)	0.452 (inactive)	0.676 (inactive)	0.148 (inactive)	-0.166	-2.87 (inactive)	-0.455 (inactive)	-2.78
Cc1cc2c(nc1C)CCCN2CC(O)CN1CCN(C)CC1 (stereo not given)	-0.243 (inactive)	0.0733	0.339 (inactive)	0.494 (inactive)	0.0085 (inactive)	-0.0963 (inactive)	-0.542	0.438 (inactive)	-1.07 (inactive)	-1.08
COC(=O)[C@@]1(Cc2ccc(F)cc2)[C@H]2c3cc(C(=O)N(C)C)n(Cc4ccc(OC)c(OC)c4)c3C[C@H]2CN1C(=O)c1ccccc1	-1.19 (inactive)	0.109	0.933 (inactive)	-0.512 (inactive)	0.746 (inactive)	-1.37 (inactive)	2.19	-3.29 (inactive)	-1.97 (inactive)	-4.09
